High-throughput results from PubChem.
GDH-TPI counter-1 = GDH-TPI coupling enzyme inhibitors, primary screen, artefact control for M. tuberculosis FBA inhibitor project, biochemical, absorbance, full deck | inhibition, % at 4.8 µM | actives 1.2% (n = 360,000) | GDH-TPI coupled enzyme counterscreen, NADH absorbance; in the data active = inhibition above about 30%;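 note: 0% = DMSO wells and 100% = wells lacking the enzyme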
Mtb bLac sens = beta-lactam sensitization of Mtb H37Rv, H37Rv; M. tuberculosis H37Rv growth with meropenem, percent inhibition; inhibition, % at 25 µM; actives 0.27% (n = 330,000); AID 434955, 2010; call rule not given here;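 note: growth measured after seven days incubation then overnight dye step; 0% = bacteria only wells and 100% = bacteria with antibiotic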
Rv3671c inh = Rv3671c serine protease inhibitors, primary screen, biochemical, fluorescence polarization, M. tuberculosis H37Rv; inhibition, % at 5.96 µM; actives 0.048% (n = 320,000); AID 2606, 2010; in the data active = inhibition above about 38%;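 note: extracellular domain of Rv3671c used as enzyme; 0% = enzyme with DMSO and 100% = no enzyme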
RecA splice inh = Mtb RecA intein splicing inhibitors, primary screen, biochemical, fluorescence, HTS | Protein RecA (Mycobacterium tuberculosis (strain ATCC 25618 / H37Rv)), P9WHJ3 | cell-free RecA intein splicing | AID 2221, 2009 | actives 0.75% (n = 290,000) | inhibition, % (no concentration beside the values); in the data active = inhibition above about 30%;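 note: 0% = vehicle wells and 100% = reference inhibitor control wells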
Mtb UGM inh = M. tuberculosis UGM enzyme inhibitors, primary screen, biochemical, fluorescence polarization, single point; AID 504406, 2011; purified UGM, fluorescence polarization probe displacement; inhibition, % at 10 µM; UDP-galactopyranose mutase (Mycobacterium tuberculosis (strain ATCC 25618 / H37Rv)), …; actives 0.06% (n = 320,000); in the data active = inhibition above about 10%, passing the limit was not always enough
FBA Mtb inh = Mtb FBA enzyme inhibitors, primary screen, biochemical, fluorescence, strain H37Rv. Fructose-bisphosphate aldolase (Mycobacterium tuberculosis (strain ATCC 25618 / H37Rv)), …. purified M. tuberculosis FBA, fluorescence read-out. inhibition, % at 1 µM. actives 2.3% (n = 360,000);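 note: 0% = vehicle and 100% = reference inhibitor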
Target sequence (P9WQA3 whole entry, looked up): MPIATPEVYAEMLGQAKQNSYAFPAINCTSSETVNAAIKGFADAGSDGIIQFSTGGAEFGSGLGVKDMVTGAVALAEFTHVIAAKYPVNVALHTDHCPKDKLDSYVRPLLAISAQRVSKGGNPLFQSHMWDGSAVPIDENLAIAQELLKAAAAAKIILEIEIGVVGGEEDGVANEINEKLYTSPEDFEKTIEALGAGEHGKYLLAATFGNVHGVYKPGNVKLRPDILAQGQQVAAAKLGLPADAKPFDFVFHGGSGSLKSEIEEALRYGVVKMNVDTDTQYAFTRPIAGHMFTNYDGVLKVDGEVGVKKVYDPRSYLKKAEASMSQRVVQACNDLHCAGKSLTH
Mtb FBA inh conf = M. tuberculosis aldolase blockers, biochemical, fluorescence, strain H37Rv, confirmation. inhibition, % at 1 µM. actives 78% (n = 5,600). purified M. tuberculosis FBA, fluorescence read-out. shares compounds with FBA Mtb inh. AID 651616, 2012;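 note: 0% = vehicle wells and 100% = reference inhibitor wells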
GDH-TPI counter-2 = GDH-TPI coupling enzyme inhibitors, artefact control for M. tuberculosis FBA inhibitor project, biochemical, fluorescence, high throughput; inhibition, % at 1 µM; actives 81% (n = 5,600); AID 652141, 2013; shares compounds with FBA Mtb inh; GDH-TPI coupled enzyme counterscreen; in the data active = inhibition above about 10%
GDH-TPI dose = GDH-TPI coupling enzyme inhibitors, dose response, artefact control for M. tuberculosis FBA inhibitor project, biochemical, fluorescence, IC50; IC50, µM; shares compounds with FBA Mtb inh; GDH-TPI coupled enzyme assay, artifact counterscreen; actives 79% (n = 170); call rule not given here
* marks the source's active call; other numbers are inactive results; ? = inconclusive; . = not tested or not shown; + = active, no number. Shown are actives, neighbours in structure and some others; about 4% of the full set was active somewhere. Cut-off read from the data, not from the text of the source, unless noted: active = inhibition above about 27%; inactive = the rest.

SMILES	GDH-TPI counter-1	Mtb bLac sens	Rv3671c inh	RecA splice inh	Mtb UGM inh	FBA Mtb inh	Mtb FBA inh conf	GDH-TPI counter-2	others
O=C(CSc1nc2c([nH]c3ccccc32)c(=O)n1-c1ccccc1F)NCC1CCCO1 (configuration not stated)	1.4	?	-1.7	1.7	2.6	36.3*	89.4*	52.6*
Cc1oc2cc(O)ccc2c(=O)c1N1C(=O)c2ccccc2C1=O	27.9	-39.3	4.6	1.4	0.2	10.3	.	.
CCCc1c2ccccc2nc2ccccc12	8.1	0.0	1.8	-12.4	3.3	50.0*	38.4*	33.6*
O=C(O)c1cc(Cl)c2ccccc2c1O	2.2	-7.2	1.4	2.5	0.2	40.4*	49.7*	44.2*
COC(=O)c1ccccc1NC1CC(=O)N(c2c(C)cccc2C)C1=O (configuration not stated)	9.0	-3.3	0.3	-1.9	0.1	89.2*	+	+
Cc1ccccc1OCCC(=O)Nc1ccc2c(C)cc(=O)oc2c1	11.3	-3.2	-10.2	-1.5	1.2	94.9*	183.0*	153.4*
Cc1ccc(-c2cc(-c3ccccc3)cc(-c3ccccc3)[n+]2-c2ccc(C(=O)O)cc2)cc1	26.3	-3.0	6.8	-0.8	-1.4	28.8*	49.4*	45.8*
Cc1ccc(S(=O)(=O)N2C[C@]3(O)C[C@@H]4C(=O)N(c5ccccc5)C(=O)[C@@H]4C[C@]3(OC(=O)Nc3c(C)noc3C)C2)cc1	-0.9	.	.	.	.	3.4	.	.
c1ccc(-c2oc3ncnc(NCCCN4CCOCC4)c3c2-c2ccccc2)cc1	22.2	62.6	-11.0	1.5	-0.4	48.1*	-3.3	-1.1
COC(=O)c1ccc(CNC(=O)COC(=O)/C=C/c2cccc(OC)c2)cc1	8.8	.	.	.	.	27.5*	167.7*	156.6*
Cc1ccc(S(=O)(=O)NC(=O)NC2=NC(C)(C)N(c3ccc(Cl)c(Cl)c3)C(N)=N2)cc1	.	.	.	.	.	1.8	.	.
CCOC(=O)c1ccc2[nH]c(C)c(C)c2c1	6.3	54.0	7.0	-5.0	2.9	0.6	.	.
COC(=O)Cn1c(=NC(=O)c2cc(OC)cc(OC)c2)sc2cc(OC)ccc21	11.6	-7.3	-27.4	0.1	0.5	-2.1	.	.
CC(C)(C)OC(=O)[C@H](Cc1ccccc1)NC(=O)c1nc[nH]c1C(=O)N1CCNCC1	6.0	-2.0	-0.5	.	-2.6	0.3	.	.
CCCc1cc(=O)oc2c(C)c(OCc3nn[nH]n3)ccc12	14.2	-12.2	4.9	-0.7	-2.2	50.2*	3.1	-1.0
Cc1cccc2cc(C#N)c(NCCCn3ccnc3)nc12	-2.5	91.9	7.5	-35.5	-0.5	39.3*	151.9*	139.5*
N#CCC(=O)N/N=C/c1ccc(N2N=C(c3ccccc3)CC2c2ccccc2)cc1 (configuration not stated)	3.7	1.7	-10.9	-52.5	4.2	84.7*	11.8	4.6	GDH-TPI dose=0.285*
